Results on 107 sequences are retold here after PubChem BioAssay AID1508600 (Functional Genomics Laboratory (NCATS/FGL), 2020).

In all, about 53,000 sequences went through this assay and about 3,700 (7%) were called active.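 How the source made its calls: active means gene knockdowns whose robust z-score for IL-1 alpha signal is at least 2 or at most -2, so actives lie on both sides; inactive means the rest.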 Shown is part of a subset that was picked to be rich in actives.

A short description of this experiment: Components of the Cytosolic LPS Sensing Pathway: Gene Identification via Genome-wide siRNA Screen.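 Further: robust z of the log signal after scaling to non-targeting control siRNA wells of the plate.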 The settings on record: RAW264.7 macrophages, IL-1a HTRF, actives lie on both sides, screened at 100 nM (by protocol), cells primed 5 h with Pam3CSK4 first. The essentials: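 RAW264.7; siRNA 100 nM final, RNAiMAX, 48h 37 degrees C; Pam3CSK4 5 h; LipidA + TransIT-TKO 24 h; IL-1a HTRF; CellTiter-Glo viability; robust z vs negative-control median.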
As for GCUGAGUCCAUGUCUGUUGTT against Coro2a, the z-score was -0.119 (inactive). The same measure for GCACCAAGUCGUAUAAACATT against Sh3glb1: -0.391 (inactive); for GGAAACGAUAGCCAAUAUUTT against Scp2d1: -1.08 (inactive). Turning to GGAUUUUUCCAUAAAAACCTT against B3galnt1, the z-score is 1.04 (inactive).

Turning to GGGUCAGAGUUUUUCCAUCTT against Otog, the z-score was 2.72 (active).

Turning to AUGUGGCAAAACCUUUGCATT against Zfp960, the z-score was 0.615 (inactive). The same measure for CCAGCUUCCUCGUAAGUGATT against Hsf4: -1.71 (inactive); for GGGCAGGGAUGUUUAGAUCTT against Homer2: 0.499 (inactive). For GGGAGGUGCAGAUAGGAUUTT against Csrp1 the value was 0.912 (inactive); for GCUCCUAAAAAGGCUCUUUTT against H2ac18, -0.463 (inactive).

Turning to GGGCAAACCUUCUAAACUATT against Ttpa, the z-score was 0.505 (inactive).

Consider GGAAGAGCAGGAGGAAACATT against Mea1, for which the z-score is -2.01 (active).

For the sequence “GGAUAAUUCACAGUUCAAATT against Tlk1”, the z-score was 1.14 (inactive).

For the sequence CGUUUCAGAGUGUUUGUGGTT against Lgalsl, the z-score was -0.173 (inactive). For the sequence “GGAGGUGGUGUUUAUACCATT against Scrn2”, the z-score is 0.728 (inactive).

Take CGAUUACUACAUAAUUGCCTT against Efnb3: the z-score was 1.63 (inactive). For the sequence GGGAGGAACAUCACCUCAGTT against Vmn2r123, the z-score was 0.327 (inactive). The same measure for GGGCCAUACCAUUUGGGUGTT against Wdr38: 0.142 (inactive); for GGAGAUCUGUGAUGAGGUGTT against Nudt22: 2.07 (active). On to GGGUUGGUAUAGCUUUCAGTT against Zfp619, for which the z-score was -0.948 (inactive). On to “GGCUUGAACACAAGAAAGCTT against Golim4”, for which the z-score was -0.778 (inactive). In the case of GGAGAAACAUCAAUUGCACTT against Thbs2, the z-score is -0.0207 (inactive). Regarding GGUACGAAGGAAAAUUUACTT against 2810407A14Rik, the z-score was 2.72 (active). For GCCUGUACAUGACGGAAAGTT against Bag4 the value was 0.155 (inactive). The same measure for CGCAAUUCAGGUACCAAAUTT against Ndufv1: -0.0623 (inactive).

As to GGUCUGUGGGAAACAUAAATT against Gria3, the z-score was -0.233 (inactive). Regarding CCACAAGUUCACUAAGGAGTT against Six3, the z-score is 0.193 (inactive). In the case of GCAGGUGAAAGUGCAGAUCTT against Timm13, the z-score is 3.35 (active). With CCAGUCCUACUUAGCAAAGTT against Lrrc75a, the z-score was -1.48 (inactive).

GGUAGGAUGAGUUGAAGAGTT against AF366264: the z-score is 0.0631 (inactive).

Turning to GGCUUUCUCCAAGCUAUAUTT against Tdgf1, the z-score was -1.83 (inactive). The same measure for GGAGACAUUGCUAUAUAUGTT against Hmgcs1: -0.207 (inactive). For GCUGCUAUGAGAGAGUUUUTT against Serpind1 the value was 2.18 (active); for GCAAAGGACCUAAUUUAUUTT against Ehd4, 1.13 (inactive); for GGAAAUGUGGUAAUUCCGATT against Cd44, 0.256 (inactive). With GGGCUCCACUACCUAAUCATT against Gpr83, the z-score was -1.07 (inactive). Turning to GACGAUUCUCUGUUGGUGUTT against Hcrt, the z-score is 0.577 (inactive). Turning to GGUACUGGAAAUCUGUAUGTT against Nlgn1, the z-score is -0.332 (inactive). With GGAUAUACAUGGUCUGUUUTT against Naip5, the z-score is 0.318 (inactive). Take GGGUGCAUAUGUUUGAAGCTT against Copb2: the z-score was -2.5 (active). The same measure for GGCAGGCAAUUCAAACAAUTT against Orm1: -1.24 (inactive); for GCAGUUGUCAUGCUAAACCTT against Ptpn2: 2.89 (active). For CGAGAUUGUGCUGAUAGAGTT against Nptx2 the value was 0.533 (inactive). For GGAAGUUUGAGUUUGAGCUTT against Fbxl21 the value was 1.79 (inactive); for GGUUUGUCAACAAGUGUCATT against Dicer1, -2.17 (active).

Turning to CCUGAAACAUUCAGUGUCUTT against Apool, the z-score was 0.293 (inactive). As to GGAGCAUUGCCUUUUAAAGTT against Psph, the z-score was -0.474 (inactive).

As to GCGAGUUCGGAAGAAGUAUTT against Ddx41, the z-score is -0.198 (inactive). Consider GGCAGAACACAGUUCGAUCTT against Tbcb, for which the z-score is 0.165 (inactive). Turning to GGCUCUGUUGAAUGCAACGTT against Slc39a6, the z-score is -2.15 (active). The same measure for GAAGCCUAAUCCCUUAAUCTT against Oas1g: 1.07 (inactive); for GUUCCCUACAAGUUCUUCCTT against Phox2a: 1.54 (inactive). Regarding GGCAACUGACUAUUUAUUATT against Kcnk13, the z-score was 0.558 (inactive). The same measure for GGACCAACUACACACUACGTT against Grik5: 0.334 (inactive); for GGAAAGAUAGAAGACAAACTT against Spry4: -0.0777 (inactive). As for GGGAAGAGAAUGAGAUAAATT against F7, the z-score is 3.22 (active).

With ACAUACCAGUCUCUGUACCTT against Pigu, the z-score is -1.56 (inactive). As for CCUAGUCCCUCUGUCUCUUTT against Kctd13, the z-score is -1.79 (inactive). Regarding “GCAACAAUUCUAACAGCUGTT against Lhfpl5”, the z-score was -0.138 (inactive). On to CGGCUCGUUGAAGAACAAATT against Afap1, for which the z-score is -1.32 (inactive). The same measure for GGGAAAUCCGAUAUUCCCUTT against Lats2: 1.1 (inactive); for GGAAGACCAGCAGUUAAGATT against Grb10: -1.56 (inactive); for GGUCAGAUACAAUGUAUAUTT against Ap1s3: -0.793 (inactive). On to GACAGAAAUAUAGACUCGATT against Ppp1r42, for which the z-score is -2.45 (active). As for GCCAUCUACUUUGUUAUAGTT against Kcnk4, the z-score was 0.725 (inactive). Turning to CGUUUAAAGACUAGCAAGATT against Tab1, the z-score was 0.0468 (inactive). For CGAGUGCUUCUCUUGACAUTT against Mrpl22 the value was -0.43 (inactive); for “GGUAAAUUCAACUGGAAGGTT against Lyar”, 0.194 (inactive); for GGAACACUCUGAAUUCAUUTT against Cxcl15, 0.0905 (inactive). Take GCAAUGGUUCAGUAUGUACTT against Tpgs2: the z-score was -2.01 (active).

For GGAAUGACAAGAUUAUUGUTT against Ercc3, the z-score was 0.157 (inactive). Take CCAACCACAGGAUCAGAUGTT against Prrg4: the z-score was 0.556 (inactive). For GCGGCUUAUGUCUCAAAUUTT against Gcdh the value was 2.34 (active). The same measure for GGAUCCUGAACGAAAAAGGTT against Med19: -0.0986 (inactive); for GGUGACACACUAGUAGACUTT against Sclt1: 3.47 (active). The same measure for GCGAAGCGUGCUGCUAAGATT against Ccdc59: 0.519 (inactive); for GGGUUUCUAUGAAGAGAUCTT against Fhod1: -0.624 (inactive); for GGUAAUAAACGGUAAAUUGTT against B430306N03Rik: -0.763 (inactive). In the case of GGUGACUGUCCUGAACUAUTT against Prr5l, the z-score was 1.7 (inactive). The same measure for GCCUUCUGGCAAGAAUCUUTT against Krtap9-3: 1.21 (inactive); for GCCUAAGAAAUUAGUGAAUTT against Rflna: 0.204 (inactive); for GCAAGAUGGUAUCAGCAGATT against Sde2: -2.1 (active). Take CGCACCUUUCUUUGGAAUGTT against Rab1b: the z-score is 1.72 (inactive).

Take CCUCAAUCAAAAUGUAAGUTT against Atp6v0a2: the z-score is 0.456 (inactive). For GCCAAAGUCUUGCUAUGUGTT against Uba7 the value was -0.481 (inactive).

As for GGUCCUUCAACGGAAGGGATT against Tagap, the z-score was 0.196 (inactive). The same measure for GGAGAUAAAGUCUUAUCACTT against Misp: -2.05 (active). On to GGAAGUCAACAAUGCAUUCTT against Olfr1451, for which the z-score is -0.133 (inactive). The same measure for GGACCAGUUUAUCCAGCACTT against Mc3r: -0.699 (inactive); for GGAAGAAGAAGAUAAAGCGTT against Grk6: 0.184 (inactive); for GCUCAAUUUACAAAAGCCCTT against Pik3c2a: -0.961 (inactive). Consider GCUGAAAGUAUUCAUGUAATT against Sec13, for which the z-score was -1.6 (inactive).

Regarding CCUUUUGUUUUACCUACUCTT against Tbx22, the z-score was 2.32 (active). The same measure for GGAAAUAAACAAGUCCCACTT against Urm1: 0.465 (inactive); for GCUGCUUAAGUACAUCAGATT against Grm4: -0.401 (inactive).

For the sequence GGGAGGGUGUGCAAAAGUUTT against Arl4d, the z-score was 1.26 (inactive). With GGCACGAGCUCUCAUCUUUTT against Slc27a4, the z-score was -0.752 (inactive). The same measure for GCUAACCAGUGAUCCUACATT against Olfr846: 0.471 (inactive); for AUCUGUUCCGGAGGAAUUUTT against 1700029I15Rik: 3.85 (active); for GGAGAAAGUUUUGGAAAAATT against Slc24a5: -0.622 (inactive). As to GGAAAACACACUUUUCUUUTT against Thap2, the z-score is -0.119 (inactive). With GGCAUUGAGAUGAAAUGAATT against 4933427E11Rik, the z-score was -2.5 (active). For GCUUCGGCCUCAGUAUUCATT against Pigb the value was 0.0355 (inactive).

Consider GGGAAUUUGCUCCUGAAAGTT against Pcdhb6, for which the z-score is -0.936 (inactive). For GGAAAUCAGAGAGAAGAUGTT against Nubp1 the value was -1.53 (inactive); for CGAGCUUAUGCUGAAACCATT against 3830417A13Rik, -2.45 (active); for GGAACGACAAUAAAGCUUATT against Ninj1, 0.029 (inactive).
